Test results published in PubChem BioAssay AID725 (NMMLSC, 2007).
Fewer than 10 of roughly 1,300 compounds were called active. No rule for the calls is given here. These entries were drawn from the full list.

The molecules below were run against N-formyl peptide receptor 2 (Homo sapiens) (UniProt P25090) (assay: FPRL1 fluorescent ligand binding inhibitors, primary screen, selectivity assay for FPR ligand SAR project, cell-based, flow cytometry, HTS counterscreen (AID 725)). Details: FPRL1-expressing cells, stronger effect = higher value, concentration not given here.
Chain of N-formyl peptide receptor 2 (Homo sapiens) (P25090 whole entry, looked up): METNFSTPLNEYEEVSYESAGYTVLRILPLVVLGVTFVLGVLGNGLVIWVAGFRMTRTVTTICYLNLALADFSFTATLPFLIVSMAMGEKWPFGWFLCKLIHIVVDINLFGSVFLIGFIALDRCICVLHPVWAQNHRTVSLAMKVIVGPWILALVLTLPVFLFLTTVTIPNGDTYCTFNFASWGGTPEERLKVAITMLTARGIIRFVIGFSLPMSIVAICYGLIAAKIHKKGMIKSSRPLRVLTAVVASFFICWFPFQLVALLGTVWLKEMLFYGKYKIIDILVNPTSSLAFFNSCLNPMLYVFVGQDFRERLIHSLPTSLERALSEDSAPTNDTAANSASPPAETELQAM

Row | SMILES | inhibition
1 | Cc1ccc(/C(O)=C2\C(=O)C(=O)N(c3nnc(C)s3)C2c2ccc(Cl)cc2)cc1 (stereo not drawn) | -9.8% (inactive)
2 | COc1ccc(CN2CCc3c(c(=O)n4ncc(C(=O)O)c4n3C)C2)cc1 | -3.9% (inactive)
3 | CCC(=O)Oc1ccc2c(C)c(Cc3ccccc3)c(=O)oc2c1C | -5.7% (inactive)
4 | CCCN(C(=O)[C@H]1[C@@H]2C[C@@H]3[C@H]1C(=O)O[C@@H]3C2)c1ccccc1OCC | 9.1% (inactive)
5 | O=c1c(-c2cccc(Cl)c2)c(C(F)(F)F)oc2c(CN3CCOCC3)c(O)ccc12 | 3.4% (inactive)
6 | Cc1cc(C)c(NC(=O)CSc2nncn3c2cc2oc(C)cc23)c(C)c1 | 13.3% (inactive)
7 | CCOc1ccccc1C(=O)N(Cc1ccc(Cl)cc1)Cc1ccco1 | -14.6% (inactive)
8 | Cc1nnc(N2C(=O)C(O)=C(C(=O)c3cccs3)C2c2ccccc2)s1 (stereo not drawn) | 1.7% (inactive)
9 | COc1ccc(Br)cc1CNC(=O)Cn1c(=O)oc2ccccc21 | -20.3% (inactive)
10 | CCOC(=O)c1c(NC(=O)c2ccccc2C(=O)O)sc(C)c1C | -6.4% (inactive)
11 | CC(O)CN1C(=O)C(=O)/C(=C(\O)c2ccccc2)C1c1cccnc1 (stereo not drawn) | 1.7% (inactive)
12 | O=C1C(=O)N(c2cccnc2)C(c2cccc(F)c2)/C1=C(/O)c1ccccc1 (stereo not drawn) | -1.7% (inactive)
13 | Cc1ccc(C2CC(c3ccccc3)n3ncnc3N2C(=O)c2ccccc2)cc1 (stereo not drawn) | -21.4% (inactive)
14 | Cc1ccc(N2C(=O)CSC2c2ccc(C(C)(C)C)cc2)cc1F (stereo not drawn) | -16.2% (inactive)
15 | O=c1c(-c2ccc(Cl)cc2)c(C(F)(F)F)oc2c(CN3CCCCC3)c(O)ccc12 | 2.2% (inactive)
16 | Cc1ccc(C)c(Cn2c(=O)cc(C)c3c(C)nn(-c4ccccc4)c32)c1 | -16.2% (inactive)
17 | Cc1cc(C)cc(N2C(=O)CSC2c2c(F)cccc2Cl)c1 (stereo not drawn) | -8.8% (inactive)
18 | O=C1C(=O)N(CCN2CCOCC2)C(c2ccncc2)/C1=C(\O)c1ccccc1 (stereo not drawn) | 0.7% (inactive)
19 | CCOC(=O)c1c(NC(=O)c2ccccc2C)sc2c1CCC(CC)C2 (stereo not drawn) | -9.3% (inactive)
20 | CCN1C(=O)C(O)(CC(=O)c2ccc3c(c2)OCO3)c2ccccc21 (stereo not drawn) | -4.3% (inactive)
21 | COC(=O)c1c(NC(=O)c2cccc(Br)c2)sc(C)c1C | 3.3% (inactive)
22 | CCOc1ccccc1C1C(C#N)=C(SC)NC(=O)C1C(=O)OC (stereo not drawn) | 7.1% (inactive)

Row | SMILES | inhibition
23 | Cc1ccc(N2C(=O)CSC2c2ccccc2F)cc1C (stereo not drawn) | -4.3% (inactive)
24 | COc1ccc(Br)cc1CNC(=O)Cn1ncc2ccccc21 | -17.2% (inactive)
25 | Nc1nonc1-c1nc2ccccc2n1CC(=O)Nc1ccccc1Cl | -1.8% (inactive)
26 | CCOC(=O)c1sc(N2C(=O)C(=O)/C(=C(/O)c3ccccc3)C2c2ccc(O)c(OC)c2)nc1C (stereo not drawn) | 0.2% (inactive)
27 | Cc1ccc(N2C(=O)C(=O)/C(=C(\O)c3ccc(Cl)cc3)C2c2ccc(O)cc2)cc1Br (stereo not drawn) | -2.4% (inactive)
28 | CCOC(=O)COc1ccc2c(=O)c(-c3ccccc3OC)c(C(F)(F)F)oc2c1 | -6.1% (inactive)
29 | CCOC(=O)C1=C(C)N(c2ccc(C)c(C)c2)C(=O)/C1=C\c1ccccc1OC | -8.1% (inactive)
30 | C=CCN1C(=O)C2(/C(=C(/O)c3ccc(C)cc3)C(=O)C(=O)N2CC2CCCO2)c2ccccc21 (stereo not drawn) | 0.9% (inactive)
31 | Cc1ccc2c(c1)oc(=O)n2C(=O)COc1ccccc1 | 4.9% (inactive)
32 | CN1C(=O)c2ccccc2C(C(=O)N2CCCCC2)C1c1cccs1 (stereo not drawn) | -3.9% (inactive)
33 | Cc1ccc(N2C(=O)CSC2c2ccc(C(C)(C)C)cc2)cc1C (stereo not drawn) | -24.8% (inactive)
34 | Cc1cc(C)cc(N2C(=O)CSC2c2ccccc2Br)c1 (stereo not drawn) | -7.5% (inactive)
35 | CCCCCCN1C(=O)C(=O)/C(=C(\O)c2ccccc2)C1c1ccc(C(C)C)cc1 (stereo not drawn) | -2.5% (inactive)
36 | COc1cccc(NC(=O)C2CCC(=O)N2S(=O)(=O)c2ccccc2)c1 (stereo not drawn) | -2.9% (inactive)
37 | CCC(Sc1nc2ncccc2o1)C(=O)Nc1ccccc1OC (stereo not drawn) | -16.4% (inactive)
38 | Cc1onc(-c2c(Cl)cccc2Cl)c1C(=O)NC1CCCCC1 | -7.3% (inactive)
39 | CCOC(=O)c1c(NC(=O)c2cccc(Cl)c2)sc(C)c1C | 6.4% (inactive)
40 | COC(=O)c1c(NC(=O)c2ccc(F)cc2)sc2c1CCC2 | -10.9% (inactive)
41 | Cc1sc(NC(=O)C2C3CCC(O3)C2C(=O)O)c(C(N)=O)c1-c1ccc(C(C)C)cc1 (stereo not drawn) | -4.5% (inactive)
42 | COc1cccc(C2C(C(=O)c3cc4ccccc4o3)=C(O)C(=O)N2CCN2CCOCC2)c1 (stereo not drawn) | 2.7% (inactive)
43 | O=C(CCCC(=O)c1ccccc1)Nc1cc(F)ccc1F | -27.4% (inactive)
44 | CCOC(=O)c1c(CC(C)C)csc1NC(=O)c1ccccc1F | -1.5% (inactive)

Row | SMILES | inhibition
45 | CCc1ccc(Oc2c(C(F)(F)F)oc3cc(OCC(=O)OC4CCCCC4)ccc3c2=O)cc1 | 1.4% (inactive)
46 | NC(=O)c1c(NC(=O)C2CC3CCC2C3)sc2c1CCCC2 (stereo not drawn) | 9% (inactive)
47 | CCOC(=O)c1c(NC(=O)c2ccc(Br)cc2)sc(C)c1C | 9.7% (inactive)
48 | COCCN1C(=O)C(=O)/C(=C(/O)c2ccccc2)C1c1ccc(C(C)C)cc1 (stereo not drawn) | 3.7% (inactive)
49 | COC(=O)c1c[nH]n2c(=O)c3c(nc12)C(=O)N(Cc1ccccc1)C3 | -4.5% (inactive)
50 | COc1ccccc1C1/C(=C(\O)c2ccccc2)C(=O)C(=O)N1c1ccc(C)c(Cl)c1 (stereo not drawn) | -1.5% (inactive)
51 | O=C(c1ccccc1Br)N(Cc1ccc(F)cc1)Cc1ccco1 | -2% (inactive)
52 | O=C1C(=O)N(CCc2c[nH]c3ccccc23)C(c2cccnc2)/C1=C(/O)c1ccc(Cl)cc1 (stereo not drawn) | -0.1% (inactive)
53 | Cc1ccc(OC(=O)c2ccc(N3C(=O)c4cccc(N)c4C3=O)cc2)cc1C | -3.5% (inactive)
54 | Cc1cccc(N2C(=O)CSC2c2cccc(F)c2)c1 (stereo not drawn) | -31.8% (inactive)
55 | CCOc1ccc(C2/C(=C(/O)c3ccccc3)C(=O)C(=O)N2c2ccc(C)c(Br)c2)cc1 (stereo not drawn) | 1.2% (inactive)
56 | CC(C)OC(=O)c1c(NC(=O)C2CCCCC2)sc2c1CCCC2 | -2.7% (inactive)
57 | CCCCCCc1cc2c(=O)c(-c3nc4ccccc4n3C)c(C(F)(F)F)oc2cc1O | 3.9% (inactive)
58 | CCN(CC)C(=O)c1c(NC(=O)c2ccccc2F)sc2c1CCC(C)C2 (stereo not drawn) | 2.2% (inactive)
59 | COCCCN1C(=O)C(=O)/C(=C(/O)c2ccccc2)C1c1ccc(Br)cc1 (stereo not drawn) | 3.8% (inactive)
60 | CN(C)CCN1C(=O)C(O)=C(C(=O)c2cc3ccccc3o2)C1c1cccc(Oc2ccccc2)c1 (stereo not drawn) | 1.3% (inactive)
61 | CC(c1cccs1)N(Cc1ccco1)C(=S)Nc1ccccc1Cl (stereo not drawn) | 10.4% (inactive)
62 | O=C(C1=C(O)C(=O)N(CCN2CCOCC2)C1c1cccs1)c1ccco1 (stereo not drawn) | -2% (inactive)
63 | COc1cccc(OC)c1C(=O)Oc1ccc2c(=O)c(Oc3ccc4ccccc4c3)c(C(F)(F)F)oc2c1 | 4.4% (inactive)
64 | O=C(C1=C(O)C(=O)N(CCN2CCOCC2)C1c1cccnc1)c1cccs1 (stereo not drawn) | -0.7% (inactive)
65 | COC(=O)c1c(NC(=O)c2cccc(Cl)c2)sc2c1CCCC2 | 4.4% (inactive)
66 | CN1C(=O)C2(/C(=C(/O)c3ccccc3)C(=O)C(=O)N2CC2CCCO2)c2ccccc21 (stereo not drawn) | -3.7% (inactive)

Row | SMILES | inhibition
67 | O=C(O)CCN1C(=O)C(=O)/C(=C(/O)c2ccccc2)C1c1ccc(Br)cc1 (stereo not drawn) | -4.1% (inactive)
68 | CCOC(=O)Cc1c(C)nc2c(C#N)c(C)[nH]n2c1=O | 5.1% (inactive)
69 | COc1ccc(-c2c(C)[nH]n3c(=O)c4c(nc23)CCCC4)cc1 | -4.2% (inactive)
70 | CCc1c(C)nc2c(-c3ccc(OC)c(OC)c3)c(C)[nH]n2c1=O | -1.3% (inactive)
71 | Cc1ccc(N2C(=O)C(=O)/C(=C(\O)c3ccc(Cl)cc3)C2c2cccnc2)cc1Br (stereo not drawn) | 4.5% (inactive)
72 | CCCCCCN1C(=O)C(=O)/C(=C(/O)c2ccccc2)C1c1ccc(Br)cc1 (stereo not drawn) | 0.8% (inactive)
73 | COc1ccccc1NC(=O)CSc1nncn2c1cc1occc12 | 34.6% (active)
74 | CCCN(C(=O)[C@H]1[C@@H]2C[C@@H]3[C@H]1C(=O)O[C@@H]3C2)c1ccccc1F | 15.9% (inactive)
75 | Cc1onc(-c2ccccc2Cl)c1C(=O)NC1CCCCC1 | 4.7% (inactive)
76 | CCOC(=O)c1oc2cc(OCc3ccc(F)cc3)ccc2c(=O)c1-c1ccccc1OC | 1.2% (inactive)
77 | COc1ccc(OC)c(C2SCCN2S(=O)(=O)c2ccc(C)cc2)c1 (stereo not drawn) | 6.1% (inactive)
78 | COc1ccc(C2/C(=C(/O)c3ccccc3)C(=O)C(=O)N2c2ccc(F)cc2)c(OC)c1 (stereo not drawn) | 3.6% (inactive)
79 | CCc1cc2c(=O)c(-c3ccc4c(c3)OCO4)c(C(F)(F)F)oc2c(CN(C)C)c1O | -3% (inactive)
80 | O=C(O)C1CCCCC1C(=O)Nc1ccc(O)cc1 (stereo not drawn) | -4.1% (inactive)
81 | COC(=O)c1ccc(-c2ccco2)n1CC(=O)Nc1c(C)cc(C)cc1C | -13.6% (inactive)
82 | COc1ccc(C2C(C(=O)c3cc4ccccc4o3)=C(O)C(=O)N2CCN(C)C)cc1OC (stereo not drawn) | 9.3% (inactive)
83 | Cc1cc(C)c(NC(=O)CSc2nncn3c2cc2occc23)c(C)c1 | 12% (inactive)
84 | COC(=O)c1c(NC(=O)c2ccc(Cl)c(Cl)c2)sc2c1CCCC2 | -2.7% (inactive)
85 | O=C(C(c1ccccc1)N1Cc2ccccc2C1=O)N1CCCCCC1 (stereo not drawn) | 1.9% (inactive)
86 | O=C1C(=O)N(c2ccccn2)C(c2cccnc2)/C1=C(/O)c1ccccc1 (stereo not drawn) | 4.3% (inactive)
87 | CCc1nn(Cc2ccccc2F)c(=O)c2cc3cc(C)ccc3n12 | -0.2% (inactive)
88 | CCOC(=O)c1c(NC(=O)C2C3CCC(O3)C2C(=O)O)sc2c1CCC(CC)C2 (stereo not drawn) | 0.3% (inactive)
